Here are results for 57 sequences from the supplement of paper PMC10338343.

± gives the standard deviation.

This test deals with MILI (PIWIL2) piRISC loaded with L1MC piRNA (26 nt). The experiment in a line: pre-steady-state target cleavage rate (min^-1); guide: L1MC piRNA 5'p-UAACUAAAUACUAUGCAAGCUGUAGG; MIWI and MILI are mouse PIWI proteins and EfPiwi is from a freshwater sponge; tags in brackets are library labels; higher = faster piRNA-guided slicing of the target. In short, it runs like this:
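Reactions were run for 0–8 or 0–960 min at 33 °C in HEPES–potassium acetate buffer, combining 1 nM active affinity-purified piRISC with one synthetic guide, […] transcribed, DNA-blocked target RNA library and, in some cases, 500 nM GTSF1 partner protein. Sequencing of uncleaved targets followed, with normalisation to depth and to weakly complementary targets. Three trials were pooled, k3 was capped at 0.0001 min^-1, and the pre-steady-state cleavage rate was taken from a burst-and-steady-state fit.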

Setting [1] is: auxiliary factor: 500 nM mouse GTSF1.
[2] abbreviates: auxiliary factor: none (no GTSF1).
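Further: 1 nM active piRISC with 0.1 nM target library at 33 °C single turnover.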

Turning to UCCUCCUACACCUUGGAUAGUAUUUAGUUA, the “pre-steady-state target cleavage rate” value under setting [1] amounted to 0.182 ± 0.026 and the “pre-steady-state target cleavage rate” value under setting [2] is 0.00508 ± 0.0023.

Regarding UCCUGGAACAGCUAGGAUAGUAUUUAGUUA, the “pre-steady-state target cleavage rate” value by setting is: under setting [1], 0.26 ± 0.016; under setting [2], 0.00746 ± 0.002.

Regarding UCCUGGAUGUCGAAGCAUAGUAAUUUAGUUA, the “pre-steady-state target cleavage rate” value runs as follows: under setting [1], 0.0148 ± 0.0051; under setting [2], 0.0059 ± 0.0018.

UCCUGGUACACCUUGCAUAGUUUUUAGUUA: the “pre-steady-state target cleavage rate” value under setting [1] is 0.0288 ± 0.011 and the “pre-steady-state target cleavage rate” value under setting [2] stood at 0.00381 ± 0.0034.

For UCCUGGAUGUGGUUGCAUACUAUUUAGUUA, the “pre-steady-state target cleavage rate” value runs as follows: under setting [1], 0.0175 ± 0.0072; under setting [2], 0.00525 ± 0.0036.

As for UCCUGGAACACGAUGCAUAGUAUUUAGUAA, the “pre-steady-state target cleavage rate” value under setting [1] is 0.0953 ± 0.013 and the “pre-steady-state target cleavage rate” value under setting [2] was determined as 0.00313 ± 0.0029.

Regarding UCCUGGAUGUCGUUGCGUAGUAUUUAGUUA, the “pre-steady-state target cleavage rate” value reads like this: under setting [1], 0.0164 ± 0.0059; under setting [2], 0.00779 ± 0.0026.

UCCUGGAUGUCGAUGCAUAGUCUUUAGUUA: the “pre-steady-state target cleavage rate” value was 0.0205 ± 0.0056 under setting [1] and 0.00627 ± 0.002 under setting [2].

For UCCUGGAACACCUUGGAUAGUAUUUAGUUA, the “pre-steady-state target cleavage rate” value was determined as 0.153 ± 0.021 under setting [1] and 0.00568 ± 0.0025 under setting [2].

With UCCUGGAUGUCAUUGCAUAGUAUUUAGUUA, the “pre-steady-state target cleavage rate” value came out at 0.0928 ± 0.015 under setting [1] and 0.0087 ± 0.0027 under setting [2].

Take UCCUGGAUCAGGAAGCAUAGUAUUUAGUUA: the “pre-steady-state target cleavage rate” value came to 0.0634 ± 0.0094 under setting [1] and 0.00311 ± 0.0023 under setting [2].

As to UCCUGGAUGUCCUUGCAAAGUAUAUAGUUA, the “pre-steady-state target cleavage rate” value came out at 0.0544 ± 0.014 under setting [1] and 0.00539 ± 0.002 under setting [2].

With UCCUGGAUGUGGUUGCAUAGUAUUUUGUUA, the “pre-steady-state target cleavage rate” value by setting is: under setting [1], 0.0586 ± 0.023; under setting [2], 0.0039 ± 0.0037.

In the case of UCCUGGAUCAGCUUGCAUAGUCAUUUAGUUA, the “pre-steady-state target cleavage rate” value runs as follows: under setting [1], 0.0161 ± 0.0075; under setting [2], 0.00581 ± 0.0023.

As for UCCUGGAUGUCGAAGCAUAGUUUUUAGUUA, the “pre-steady-state target cleavage rate” value is, setting by setting: under setting [1], 0.00892 ± 0.0039; under setting [2], 0.00397 ± 0.0017.

UCCUGGAUGAGCUUGCAAAGUAUUUAGUAA: the “pre-steady-state target cleavage rate” value under setting [1] is 0.085 ± 0.015 and the “pre-steady-state target cleavage rate” value under setting [2] was found to be 0.00635 ± 0.0025.

For UCCUGGAUCAGCUUGCAUAGUAUUCUAGUUA, the “pre-steady-state target cleavage rate” value came out at 0.239 ± 0.034 under setting [1] and 0.00658 ± 0.0024 under setting [2].

On to UCCUGGAUGUCCUUGCAUAGUAAAUAGUUA, for which the “pre-steady-state target cleavage rate” value reads like this: under setting [1], 0.034 ± 0.0081; under setting [2], 0.00497 ± 0.0022.

Take UCCUGGAACAGCUUGCUUAGUAUUUACUUA: the “pre-steady-state target cleavage rate” value runs as follows: under setting [1], 0.187 ± 0.032; under setting [2], 0.00316 ± 0.0028.

Regarding UCCUCCUACAGCUUGCAUAGUGUUUAGUUA, the “pre-steady-state target cleavage rate” value under setting [1] was 0.211 ± 0.017 and the “pre-steady-state target cleavage rate” value under setting [2] came out at 0.00543 ± 0.0025.

Regarding UCCUGGAUGUCCAUGGAUAGUAUUUAGUUA, the “pre-steady-state target cleavage rate” value runs as follows: under setting [1], 0.0252 ± 0.0073; under setting [2], 0.00317 ± 0.0025.

For UCCUGGAUCAGCUUGCAUACUAAUUAGUUA, the “pre-steady-state target cleavage rate” value reads like this: under setting [1], 0.0215 ± 0.0055; under setting [2], 0.00367 ± 0.0023.

As for UCCUGGUACAGCUUGGUAAGUAUUUAGUAA, the “pre-steady-state target cleavage rate” value under setting [1] was 0.18 ± 0.034 and the “pre-steady-state target cleavage rate” value under setting [2] is 0.00367 ± 0.0027.

In the case of UCCUGGAUCAGCUUGGAUAGUUUUUAGUUA, the “pre-steady-state target cleavage rate” value reads like this: under setting [1], 0.0521 ± 0.0089; under setting [2], 0.00364 ± 0.0024.

Take UCCUGGAUGAGCUAGCAUAGUAUAUAGUUA: the “pre-steady-state target cleavage rate” value reads like this: under setting [1], 0.242 ± 0.034; under setting [2], 0.0046 ± 0.0022.

As to UCCUGGAUGUCGAACCAAAGUAUUUUGUUA, the “pre-steady-state target cleavage rate” value reads like this: under setting [1], less than 0.0001; under setting [2], less than 0.0001.

As to UCCUGCUACAGCUUGCAAAGAAUUUAGUUA, the “pre-steady-state target cleavage rate” value turned out to be 0.0168 ± 0.0052 under setting [1] and 0.00324 ± 0.0017 under setting [2].

As for UCCUCCUACAGCUUGCAUAGUAUAUUAGUUA, the “pre-steady-state target cleavage rate” value came out at 0.282 ± 0.019 under setting [1] and 0.00588 ± 0.0024 under setting [2].

For UCCUGGAUGUCGUUGCAUUGUAUUUAGUUA, the “pre-steady-state target cleavage rate” value reads like this: under setting [1], 0.0197 ± 0.0048; under setting [2], 0.00572 ± 0.0024.

UCCUGGUACACCUUGCAAAGUAUUUAGUUA: the “pre-steady-state target cleavage rate” value under setting [1] is 0.0646 ± 0.011 and the “pre-steady-state target cleavage rate” value under setting [2] was 0.0081 ± 0.0033.

For UCCUGGAUGAGCUUGCAUAGUGAUUUAGUUA, the “pre-steady-state target cleavage rate” value reads like this: under setting [1], 0.00836 ± 0.0043; under setting [2], 0.00434 ± 0.0027.

In the case of UCCUGGAUGUCCUUUCAUAGUAUUUAGUUA, the “pre-steady-state target cleavage rate” value by setting is: under setting [1], 0.0723 ± 0.011; under setting [2], 0.00458 ± 0.0022.

As for UCCUGGAUGAGCUUGCAUAGUUAUUAGUUA, the “pre-steady-state target cleavage rate” value under setting [1] turned out to be 0.00731 ± 0.0048 and the “pre-steady-state target cleavage rate” value under setting [2] came out at 0.00364 ± 0.0023.

Take UCCUGGAUGUGCUUGCAUAGGUAUUUAGUUA: the “pre-steady-state target cleavage rate” value reads like this: under setting [1], 0.0061 ± 0.0046; under setting [2], 0.00533 ± 0.0032.

In the case of UCCUGGAUGUCCUUGCUUACUAUUUAGUUA, the “pre-steady-state target cleavage rate” value is 0.016 ± 0.0064 under setting [1] and 0.00305 ± 0.0023 under setting [2].

Consider UCCUGGAUGUCGUUGCCUAGUAUUUAGUUA, for which the “pre-steady-state target cleavage rate” value by setting is: under setting [1], 0.0556 ± 0.0094; under setting [2], 0.00949 ± 0.0028.

As to UCCUGGAUCAGCUUGCAUUGUAUUUUGUUA, the “pre-steady-state target cleavage rate” value turned out to be 0.1 ± 0.019 under setting [1] and 0.00344 ± 0.0026 under setting [2].

With UCCUGGAUGAGCUUGCAUAGUAUUCAGUUA, the “pre-steady-state target cleavage rate” value is, setting by setting: under setting [1], 0.136 ± 0.026; under setting [2], 0.00552 ± 0.0023.

For the sequence UCCUGGUACAGCUAGCAUUGUAUUUAGUUA, the “pre-steady-state target cleavage rate” value by setting is: under setting [1], 0.127 ± 0.017; under setting [2], 0.00717 ± 0.0034.

As for UCCUGGAUCAGCAUGCAUACUAUUUAGUUA, the “pre-steady-state target cleavage rate” value is 0.0724 ± 0.0079 under setting [1] and 0.00491 ± 0.0019 under setting [2].

UCCUGGAUGAGCUUGAUAGUAUUUAGUUA: the “pre-steady-state target cleavage rate” value is, setting by setting: under setting [1], 0.017 ± 0.0068; under setting [2], 0.00442 ± 0.0028.

For UCCUGGAUGAGCUUGCAUAGAUAUUUAGUUA, the “pre-steady-state target cleavage rate” value under setting [1] came out at 0.00786 ± 0.0038 and the “pre-steady-state target cleavage rate” value under setting [2] is 0.00424 ± 0.0022.

As to UCCUGGAUGUCGAUAGCAUAGUAUUUAGUUA, the “pre-steady-state target cleavage rate” value by setting is: under setting [1], 0.0459 ± 0.014; under setting [2], 0.00341 ± 0.0026.

With UCCUGGAUGAGGUUGCAUUGUAUUUAGUUA, the “pre-steady-state target cleavage rate” value reads like this: under setting [1], 0.0484 ± 0.01; under setting [2], 0.00431 ± 0.0027.

For UCCUGGAACAGCUUGGUAAGUAUUUAGUUA, the “pre-steady-state target cleavage rate” value is, setting by setting: under setting [1], 0.115 ± 0.014; under setting [2], 0.00498 ± 0.0019.

As for UCCUGGAUGUGGUUGCAUAGUAAUUAGUUA, the “pre-steady-state target cleavage rate” value runs as follows: under setting [1], 0.162 ± 0.034; under setting [2], 0.00751 ± 0.0032.

Take UCCUGGAUCAGGAUGCAUAGUAUUUAGUAA: the “pre-steady-state target cleavage rate” value under setting [1] amounted to 0.128 ± 0.012 and the “pre-steady-state target cleavage rate” value under setting [2] came to 0.00364 ± 0.002.

As for UCCUGGAUGUGCUUGCUUAGUAAUUAGUUA, the “pre-steady-state target cleavage rate” value by setting is: under setting [1], 0.0601 ± 0.0087; under setting [2], 0.00576 ± 0.0023.

For UCCUGGAUGUCGUUGCAUAGUAUAUUAGUUA, the “pre-steady-state target cleavage rate” value by setting is: under setting [1], 0.121 ± 0.023; under setting [2], 0.00754 ± 0.0028.

Regarding UCCUGGAUGUCCUUGGAUAGUAUAUAGUUA, the “pre-steady-state target cleavage rate” value under setting [1] was 0.165 ± 0.035 and the “pre-steady-state target cleavage rate” value under setting [2] stood at 0.0038 ± 0.0025.

For the sequence UCCUGGAUGUCCUUGCUUAGUUUUUAGUUA, the “pre-steady-state target cleavage rate” value was 0.0152 ± 0.0067 under setting [1] and 0.00494 ± 0.0023 under setting [2].

As for UCCUGGAUGUCGAUGCGUAGUAUUUAGUUA, the “pre-steady-state target cleavage rate” value runs as follows: under setting [1], 0.0121 ± 0.0036; under setting [2], 0.00501 ± 0.0024.

Consider UCCUGGAUCAGUUGCAUAGUAUUUAGUUA, for which the “pre-steady-state target cleavage rate” value came to 0.257 ± 0.016 under setting [1] and 0.00796 ± 0.002 under setting [2].

Consider UCCUGGAUGAGCUUGCUAAGUAUUUAGUUA, for which the “pre-steady-state target cleavage rate” value runs as follows: under setting [1], 0.0294 ± 0.0061; under setting [2], 0.00602 ± 0.0023.

Turning to UCCUGGAUGUCGAACCAAUGUAUUUAGUUA, the “pre-steady-state target cleavage rate” value under setting [1] is less than 0.0001 and the “pre-steady-state target cleavage rate” value under setting [2] was less than 0.0001.

On to UCCUGGAUGUCCUUGCAUUGUAUUAAGUUA, for which the “pre-steady-state target cleavage rate” value came to 0.0479 ± 0.012 under setting [1] and 0.00424 ± 0.0019 under setting [2].

For the sequence UCCUGGUACAGCUUGCAUAGGUAUUUAGUUA, the “pre-steady-state target cleavage rate” value worked out at 0.0078 ± 0.0065 under setting [1] and 0.00574 ± 0.0037 under setting [2].
